According to PubChem BioAssay (NCI):
Compounds without any hit were thinned out: in the full panel of roughly 79,000, 15% have a hit. Calls of active or inactive are those of the source. No stated cut-off is given here; in the data, active means growth inhibition above about 70%; inactive means the rest.

Assay: NCI Yeast Anticancer Drug Screen. Data for the rad18 strain (AID 177)
Settings: S. cerevisiae rad18 mutant growth inhibition, stronger effect = higher value
Protocol: Growth inhibition of yeast strains with defined genetic alterations is measured as a screen for potential anti-cancer activity. Selected strains with alterations in DNA damage repair or cell cycle control were exposed to compounds and growth inhibition was measured relative to vehicle treated controls. The strain used in this assay is rad18

Row | Structure (SMILES) | growth inhibition (at 1.2 µM) | growth inhibition (at 3.7 µM) | growth inhibition (at 11.0 µM) | growth inhibition (at 33.0 µM) | growth inhibition (at 100.0 µM)
1 | COc1cccc(C(c2cc3c(cc2O)OCO3)N2CCOCC2)c1OC (stereo not given) | -3% (inactive) | 0% (inactive) | 4% (inactive) | 10% (inactive) | 36% (inactive)
2 | CCCCCCCCCCCCCC(=O)OC(C)CCC1CCCO1 (stereo not given) | 0% (inactive) | 1% (inactive) | -3% (inactive) | -4% (inactive) | -5% (inactive)
3 | Cc1ccc(CNc2ccc(Br)cc2)cc1 | -6% (inactive) | -15% (inactive) | -7% (inactive) | 49% (inactive) | 77% (active)
4 | Cc1cc(Cl)nc2nc(Cl)c(N)cc12 | -29% (inactive) | -24% (inactive) | -10% (inactive) | 35% (inactive) | 80% (active)
5 | COc1cc(NCc2ccc3nc(N)nc(N)c3c2C)cc(OC)c1OC | -6% (inactive) | -2% (inactive) | 1% (inactive) | 20% (inactive) | 77% (active)
6 | S=c1cn[nH]c2ccc(Br)cc12 | 0% (inactive) | 2% (inactive) | 26% (inactive) | 86% (active) | 89% (active)
7 | Nc1ccc(CCl)cc1Cc1c(O)ccc2ccccc12 | 1% (inactive) | 1% (inactive) | 7% (inactive) | 16% (inactive) | 33% (inactive)
8 | O=C1C=CC(=O)N1c1ccc(N2C(=O)C=CC2=O)cc1 | 46% (inactive) | 90% (active) | 100% (active) | 100% (active) | 99% (active)
